Results on 20 molecules are retold here after PubChem BioAssay (NCI).

About 83,000 compounds went through this panel and 20% of them were active in at least one assay; those are over-represented in the sample as a whole.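 The test compound was applied at a single concentration to cells in 96-well plates for 48 hours, and percent growth was recorded.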 Unmarked numbers belong to inactive results. Activity calls are given as the source filed them. How the source made its calls: active means growth percent below 10; inactive means the rest.

Some test systems named below: NCI-H23 lung; NCI-H226 lung; NCI-H322M lung; HOP-62 NSCLC; NCI-H460 lung; HOP-92 NSCLC; NCI-H522 lung; A549/ATCC NSCLC; 786-0 renal; COLO 205 colon.
Assay in all cases: NCI-60 one-dose screen, 48 h (100 = growth as untreated, 0 = no growth, -100 = all killed)
Holding throughout (details): 10 µM

`COc1cc(-c2nc(-c3nnc(-c4cccnc4)o3)c3ccccn23)cc(OC)c1OC`: the growth with NCI-H23 lung is 101%; in the experiment with NCI-H226 lung, 86%; in the experiment on NCI-H322M lung, 101%; in the experiment on HOP-62 NSCLC, 102%; in the experiment with NCI-H460 lung, 109%; in the experiment with HOP-92 NSCLC, 100%. The growth in the experiment on NCI-H522 lung was 94.7%; with A549/ATCC NSCLC, 93.9%; in the experiment with 786-0 renal, 89.1%; in the experiment on COLO 205 colon, 119%.

With `O=NN(CC(=O)N/N=C/C=C\c1ccccc1)CC(=O)N/N=C/C=C/c1ccccc1`, the growth in the experiment with NCI-H23 lung was 112%; in the experiment with NCI-H226 lung, 90.7%; with NCI-H322M lung, 91.2%; in the experiment with HOP-62 NSCLC it was 69.6%; in the experiment on NCI-H460 lung, 99.3%; in the experiment with HOP-92 NSCLC, 60.6%. Further, the growth was 95.5% with NCI-H522 lung, 97.3% in the experiment with A549/ATCC NSCLC, 110% in the experiment with 786-0 renal and 109% in the experiment with COLO 205 colon.

As for `CCN(CCCNC(=O)Cc1cc(=O)oc2cc(N(C)C)ccc12)CCNc1ccnc2cc(Cl)ccc12`, the growth with NCI-H23 lung is 94.9%; in the experiment on NCI-H226 lung it was 93.1%; in the experiment with NCI-H322M lung it was 91%; in the experiment with HOP-62 NSCLC it was 85.6%; in the experiment with NCI-H460 lung, 92.3%; in the experiment with HOP-92 NSCLC, 59.5%. In addition, the growth in the experiment with NCI-H522 lung was 56.8%; in the experiment on A549/ATCC NSCLC, 93.4%; with 786-0 renal it was 86.3%; in the experiment with COLO 205 colon, 68.1%.

Regarding `FC(F)(F)c1ccc(-c2nc(-c3nc4cc(Cl)c(Cl)cc4[nH]3)c3ccccn23)cc1`, the growth in the experiment with NCI-H23 lung is 75.1%; in the experiment with NCI-H226 lung, 55.2%; in the experiment with NCI-H322M lung, 61.2%; with HOP-62 NSCLC it was 64%; in the experiment with NCI-H460 lung, 60.4%; with HOP-92 NSCLC, 37.9%. The growth in the experiment on NCI-H522 lung was 74.8%; in the experiment with A549/ATCC NSCLC, 62%; with 786-0 renal, 56.3%; in the experiment with COLO 205 colon, 87.1%.

On to `Cc1cc(/C=C2\SC(=Nc3ccccc3)N(C3CCCC3)C2=O)c(C)n1-c1ccc(Cl)cc1`, for which the growth in the experiment on NCI-H23 lung was -19.8% (active); in the experiment on NCI-H226 lung it was -66.6% (active); in the experiment on NCI-H322M lung, -55% (active); with HOP-62 NSCLC, -69.6% (active); in the experiment on NCI-H460 lung it was -57.4% (active); in the experiment with HOP-92 NSCLC it was -74.2% (active). Further, the growth in the experiment on NCI-H522 lung was -66.8% (active); with A549/ATCC NSCLC it was -27.5% (active); in the experiment with 786-0 renal it was -85.1% (active); in the experiment on COLO 205 colon, -94.5% (active).

Turning to `O=C(COc1ccc(-c2nc3ccccc3[nH]2)cc1)N=Nc1c(O)[nH]c2ccccc12`, the growth was 106% with NCI-H23 lung; 116% with NCI-H226 lung; 96.1% in the experiment with NCI-H322M lung; 105% in the experiment on HOP-62 NSCLC; 97.8% in the experiment on NCI-H460 lung; 79.8% with HOP-92 NSCLC. Moreover, the growth with NCI-H522 lung was 94%; with A549/ATCC NSCLC, 106%; in the experiment with 786-0 renal, 96.8%; in the experiment on COLO 205 colon, 92.4%.

As for `COc1cc(-c2c(C#N)c(N)n3c(nc4ccccc43)c2C#N)cc(Br)c1OC`, the growth in the experiment with NCI-H23 lung is 59.2%; in the experiment with NCI-H226 lung, 27.8%; with NCI-H322M lung it was 70.9%; in the experiment on HOP-62 NSCLC, 74.5%; in the experiment on NCI-H460 lung, 28.4%; in the experiment with HOP-92 NSCLC, -20.7% (active). Further, the growth in the experiment with NCI-H522 lung was 39.8%; in the experiment with A549/ATCC NSCLC, 4.73% (active); in the experiment on 786-0 renal, 22.2%; in the experiment on COLO 205 colon it was 55.1%.

For `CC(=O)Oc1c(C)c(C)c2c(c1C)CCC(C)(CC(=O)OCCCCCCCCCCC[P+](c1ccccc1)(c1ccccc1)c1ccccc1)O2` (stereo not given), the growth in the experiment on NCI-H23 lung was -52.2% (active); in the experiment with NCI-H226 lung, 13.2%; in the experiment on NCI-H322M lung, 13.7%; with HOP-62 NSCLC it was -84.7% (active); with NCI-H460 lung, -46.5% (active); in the experiment on HOP-92 NSCLC, -85.4% (active). Besides, the growth in the experiment on NCI-H522 lung was -78.5% (active); in the experiment with A549/ATCC NSCLC, -72% (active); in the experiment on 786-0 renal it was -92% (active); in the experiment with COLO 205 colon it was -73.9% (active).

Regarding `CCCN(CCC)CCCNC(=O)c1cc2c(-c3ccc(OC)c(OC)c3)nn(C)c2s1`, the growth is 11.6% in the experiment with NCI-H23 lung; 37.5% in the experiment on NCI-H226 lung; 22% with NCI-H322M lung; 34.5% in the experiment with HOP-62 NSCLC; 8.52% (active) in the experiment with NCI-H460 lung; -7.72% (active) with HOP-92 NSCLC. The growth with NCI-H522 lung was -17% (active); with A549/ATCC NSCLC it was 9.14% (active); with 786-0 renal it was 29.5%; in the experiment on COLO 205 colon, 90.1%.

With `COc1ccc(-c2nsc3c2NC(=O)CC3c2cccc(Cl)c2)cc1` (stereo not given), the growth was 46.9% in the experiment on NCI-H23 lung; 75% with NCI-H226 lung; 36% with NCI-H322M lung; 27.8% with HOP-62 NSCLC; 13.3% in the experiment with NCI-H460 lung; -2.09% (active) with HOP-92 NSCLC. For the same molecule, the growth in the experiment with NCI-H522 lung was -6.59% (active); in the experiment with A549/ATCC NSCLC it was 30.2%; in the experiment with 786-0 renal it was 46.4%; in the experiment with COLO 205 colon, -40.6% (active).

Consider `COc1ccc(Cn2cc3c(c2-c2ccccc2)CC(C)(C)c2cnoc2-3)cc1`, for which the growth in the experiment with NCI-H23 lung is 34.4%; in the experiment with NCI-H226 lung, 52.4%; in the experiment on NCI-H322M lung, 34.1%; in the experiment with HOP-62 NSCLC it was 34.2%; in the experiment with NCI-H460 lung it was 9.42% (active); in the experiment on HOP-92 NSCLC, 59.9%. Also, the growth with NCI-H522 lung was 43.3%; in the experiment with A549/ATCC NSCLC it was 49.6%; in the experiment on 786-0 renal, 35.4%; with COLO 205 colon it was 2.39% (active).

Regarding `C#CCn1c(-c2cccc(OCCCCl)c2)nc2c1c(=O)n(C)c(=O)n2C`, the growth in the experiment with NCI-H23 lung was 79.5%; with NCI-H226 lung it was 62.5%; with NCI-H322M lung it was 92.1%; in the experiment on HOP-62 NSCLC it was 81.4%; with NCI-H460 lung, 93.5%; with HOP-92 NSCLC it was 49.9%. The growth in the experiment on NCI-H522 lung is 52%; in the experiment with A549/ATCC NSCLC, 92%; in the experiment on 786-0 renal, 86.5%; in the experiment with COLO 205 colon, 96.8%.

For the molecule `CCCc1c(C)nc2scc(-c3ccc(Cl)cc3)n2c1=O`, the growth was 100% in the experiment on NCI-H23 lung; -100% (active) in the experiment on NCI-H226 lung; 102% in the experiment with NCI-H322M lung; 88.9% with HOP-62 NSCLC; 108% with NCI-H460 lung; 92.5% with HOP-92 NSCLC. Moreover, the growth is 94.3% in the experiment with NCI-H522 lung, 104% with A549/ATCC NSCLC, 101% in the experiment with 786-0 renal and 103% with COLO 205 colon.

As for `COc1ccc(-c2cc(/C=C3\C(=O)Nc4cc(Cl)ccc43)[nH]n2)cc1`, the growth with NCI-H23 lung is 54.1%; in the experiment on NCI-H226 lung, 56.1%; in the experiment on NCI-H322M lung, 81.9%; with HOP-62 NSCLC it was 45.4%; with NCI-H460 lung it was 22%; with HOP-92 NSCLC it was 51.7%. Moreover, the growth in the experiment with NCI-H522 lung was -14.9% (active); in the experiment on A549/ATCC NSCLC, 44%; with 786-0 renal, 52.1%; in the experiment with COLO 205 colon it was 19.4%.

Regarding `COc1ccccc1NC1=C(N2CCCCC2)C(=O)c2ccccc2C1=O`, the growth with NCI-H23 lung was 98.7%; with NCI-H226 lung, 84.5%; in the experiment on NCI-H322M lung, 80.9%; with HOP-62 NSCLC, 98.8%; in the experiment on NCI-H460 lung, 87.9%; with HOP-92 NSCLC it was 57.9%. Besides, the growth with NCI-H522 lung is 82.5%; in the experiment with A549/ATCC NSCLC, 74.4%; with 786-0 renal it was 87.5%; in the experiment on COLO 205 colon, 92.3%.

For `Cc1ccc2nc(-c3ccc(OCC(=O)N=Nc4c(O)[nH]c5ccccc45)cc3)[nH]c2c1`, the growth in the experiment on NCI-H23 lung was 94.9%; in the experiment on NCI-H226 lung it was 92.6%; with NCI-H322M lung it was 91.3%; with HOP-62 NSCLC it was 104%; in the experiment with NCI-H460 lung, -13.4% (active); in the experiment with HOP-92 NSCLC, 81.9%. Besides, the growth with NCI-H522 lung is 79.4%; in the experiment on A549/ATCC NSCLC it was 79.2%; in the experiment on 786-0 renal it was 36.1%; in the experiment on COLO 205 colon, 58.4%.

As for `O=C(NCCc1nccs1)c1cnc2c(S)cccc2c1`, the growth was 34.2% in the experiment on NCI-H23 lung; 46.1% in the experiment with NCI-H226 lung; 29.7% with NCI-H322M lung; 29.3% in the experiment with HOP-62 NSCLC; 0.683% (active) in the experiment on NCI-H460 lung; 54.5% in the experiment on HOP-92 NSCLC. Also, the growth was -65.7% (active) with NCI-H522 lung, 12.6% in the experiment with A549/ATCC NSCLC, 47% with 786-0 renal and -52.4% (active) with COLO 205 colon.

For the molecule `CCNC1(NC#N)CCCCC1`, the growth was 102% in the experiment with NCI-H23 lung; 95.6% in the experiment with NCI-H226 lung; 113% in the experiment with NCI-H322M lung; 109% in the experiment with HOP-62 NSCLC; 113% in the experiment with NCI-H460 lung; 85% with HOP-92 NSCLC. The growth in the experiment on NCI-H522 lung was 123%; with A549/ATCC NSCLC, 91.4%; in the experiment on 786-0 renal, 100%; in the experiment on COLO 205 colon it was 111%.

For `O=c1cc(CSc2nnc(-c3ccccc3)n2-c2ccc(F)cc2)c2ccc3ccccc3c2o1`, the growth is 83.6% in the experiment on NCI-H23 lung; 81.4% with NCI-H226 lung; 91.8% with NCI-H322M lung; 92.8% in the experiment with HOP-62 NSCLC; 100% in the experiment on NCI-H460 lung; 83.5% with HOP-92 NSCLC. Further, the growth in the experiment with NCI-H522 lung was 74.1%; with A549/ATCC NSCLC, 99.2%; in the experiment on 786-0 renal, 102%; with COLO 205 colon, 91.3%.

Turning to `CCCCCCCCCCCCCCCCn1cc[n+](C)c1`, the growth in the experiment with NCI-H23 lung was -51.9% (active); in the experiment on NCI-H226 lung, -60.5% (active); in the experiment on NCI-H322M lung it was 8.28% (active); in the experiment on HOP-62 NSCLC, -82.7% (active); in the experiment with NCI-H460 lung, -87.9% (active); in the experiment on HOP-92 NSCLC, -80.2% (active). Further, the growth with NCI-H522 lung is -87.4% (active); with A549/ATCC NSCLC, -50.9% (active); with 786-0 renal, -90.4% (active); in the experiment with COLO 205 colon, -46% (active).
